# Screening results from PubChem.
# Only some compounds are listed: those with a hit (about 8.1% of all), similar ones and a draw of the others.
# PINK1 modulator – modulators of PINK1 expression. PINK1 immunofluorescence, high-content cytometry, 24 h. Potency, µM (doses to about 76.6 µM), inactives show at the highest dose activation (PINK1 increase), usual class: activators. 0.2% of 410,000 active; active = well fitted activation curve with a large enough effect; inconclusive = small, poorly fitted or top-dose-only effect; cell line not stated here; also: % of control where 0% means no effect; nearly all actives have a fitted effect of over 65% in size
#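 Measures PINK1 amount and localization on or inside mitochondria by immunofluorescence. Stable cells get compounds at 5 concentrations for 24 hours before fixation and staining; CCCP controls included.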
# Sfp PPTase inh – inhibitors of Bacillus subtilis Sfp phosphopantetheinyl transferase; Q9F4F7; Biochemical Sfp PPTase activity, qHTS; Potency, µM, inactives show largest response in the series, negative = inhibition, usual class: inhibitors; 3.5% of 310,000 active; AID 1490;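 also: the enzyme is Sfp with the accession as filed and its product quenches rhodamine fluorescence; 0% = enzyme reaction without inhibitor and -100% = no enzyme wells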
#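 Compounds were incubated with enzyme (final 15 nM) for 15 min at room temperature before substrate addition started the reaction. Fluorescence at 525 nm excitation, 598 nm emission was recorded immediately and after 30 minutes.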
# ClpP mod – qHTS Assay for Activators of ClpP; purified B. subtilis ClpP, FRET peptide cleavage, 20 min; Potency, µM (titrated, usually from 57.5 µM), without a hit: at the top dose activity change, negative = active; 1.9% of 340,000 active; active = well fitted falling curve with a large enough effect; inconclusive = small, poorly fitted or top-dose-only effect; inactive = no such curve, though single readings can be large or run the other way; also: the source files actives as falling curves though it sought activators and does not explain the sign; nearly all actives have a fitted effect of over 65% in size
#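 Buffer: 100 mM Tris/HCl pH8, 100 mM KCl, 0.05% low protease BSA, 2.5% glycerol, 0.01% Tween-20. ClpP 10 microg/mL final; 20 min RT; delta FRET normalized to ADEP and DMSO controls.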
# Gal4-VP16 FLuc – inhibits Gal4-VP16 luciferase reporter, ROR gamma counter-screen; Drosophila S2 Gal4-VP16 UAS-luciferase, luminescence, 20 h; Potency, µM (doses to about 53.6 µM), for the others: at the top dose activity, negative = inhibition, actives largely listed as inhibitors; 3.5% of 310,000 active;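 also: Gal4-VP16 expression switched on by copper sulfate through the metallothionein promoter; % is scaled to controls: 0 for no effect and ±100 for the full control effect; nearly all actives have a fitted effect of over 50% in size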
# RORgamma inh – inhibitors of mouse ROR gamma transcriptional activity; 5.4% of 310,000 active; P51450; Potency, µM (series often up to 53.6 µM), without a hit: top-dose activity change, negative = inhibition, hits mostly inhibitors; Drosophila S2 Gal4-RORgamma UAS-luciferase reporter, 20 h; also: % is scaled to controls: 0 for no effect and ±100 for the full control effect; nearly all actives have a fitted effect of over 60% in size
# Target sequence (P51450 whole entry, looked up, the tested form may be a part): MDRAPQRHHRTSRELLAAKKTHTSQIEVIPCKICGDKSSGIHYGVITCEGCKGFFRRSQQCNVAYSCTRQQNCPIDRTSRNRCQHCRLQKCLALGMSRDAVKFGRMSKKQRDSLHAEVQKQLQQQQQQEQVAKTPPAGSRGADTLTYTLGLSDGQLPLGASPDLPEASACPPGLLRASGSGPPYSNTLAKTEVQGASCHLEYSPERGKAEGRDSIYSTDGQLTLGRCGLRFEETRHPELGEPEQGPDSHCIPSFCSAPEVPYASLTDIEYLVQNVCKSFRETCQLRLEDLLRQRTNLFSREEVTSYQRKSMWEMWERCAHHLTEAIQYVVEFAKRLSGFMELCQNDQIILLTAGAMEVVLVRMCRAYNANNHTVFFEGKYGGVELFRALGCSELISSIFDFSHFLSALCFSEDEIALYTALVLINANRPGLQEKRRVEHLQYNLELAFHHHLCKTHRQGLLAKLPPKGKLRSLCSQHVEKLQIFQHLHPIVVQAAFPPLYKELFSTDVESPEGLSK
#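 In this cell-based reporter format, copper sulfate (700 uM final) drives Gal4–ROR gamma fusion expression from a metallothionein promoter in Drosophila Schneider cells; compounds preincubated 1 hr, reporter read after 20 hr at ambient temperature.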
# Epigenetic derep – epigenetic control regulation, reporter derepression; murine LDR cells, GFP reporter derepression, 30 h; Potency, µM (titrated, usually from 53.9 µM), for inactives: at the top dose GFP activation, hits mostly activators; 0.2% of 280,000 active; also: % of control where 0% means no effect; nearly all actives have a fitted effect of over 60% in size
#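 In this reporter-derepression format, murine cells bearing a silenced integrated CMV-GFP locus incubate with test compound (30 h, 37 C), then are washed and imaged; fluorescent objects of 20–120 um count as induced cells.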
# * marks the source's active call; other numbers are inactive results; ? = inconclusive; . = no result given; [ ] = dose if it differs, or a comment. Unless noted, calls follow the shape of the dose curve; as a rule, active = well fitted curve in the direction sought with a large enough effect; inconclusive = small, poorly fitted or top-dose-only effect, or another doubt; inactive = no such curve, though single readings can be large; an effect the other way counts as inactive or inconclusive. Potency is read from the fitted curve at half-maximal effect.
SMILES,PINK1 modulator,Sfp PPTase inh,ClpP mod,Gal4-VP16 FLuc,RORgamma inh,Epigenetic derep
Cc1cccc(C2CN(C)CCc3c2cc(O)c(O)c3Cl)c1 (stereo not drawn),2%,.,1%,.,.,0%
CN(C)/[N+]([O-])=N/Oc1cc(ON=[N+]([O-])N2CCN(c3ncccn3)CC2)c([N+](=O)[O-])cc1[N+](=O)[O-],.,50µM*,.,24%,21%,.
COc1cccc(/C=N/NC(=O)c2cc(-c3ccc(C)cc3)n[nH]2)c1O,.,.,.,.,.,4%
COc1cc2c(cc1OC)C(COc1ccc3c(C)cc(=O)oc3c1)N(C(=O)Cc1ccccc1)CC2 (stereo not drawn),2%,.,-1%,.,.,2%
COc1ccc(N2CC(NC(=O)COc3ccccc3C)CC2=O)cc1OC (stereo not drawn),2%,.,0%,.,.,1%
O=C(/C=C/c1ccc(Cl)cc1Cl)NC(=S)Nc1ccccn1,5%,-2%,2%,5µM*,2.8µM*,0%
O=C(N/N=C/c1ccc(Br)s1)c1cccnc1,0%,-20%,2%,16µM*,1.3µM*,-1%
Nc1nc(SCC(=O)c2cc3ccccc3o2)n[nH]1,-1%,22µM*,-1%,-4%,?,1%
CC12C=C(/C=C/c3ccccc3)C(C)(C1)C(c1ccccc1)CC2=O (stereo not drawn),.,8%,.,-15%[10 µM],11%[10 µM],1%[10.1 µM]
C/C(=N\Nc1nc(N)cc(Cl)n1)c1cccc(N)c1,0%,-3%,-11%,-8%,23%,-2%
COc1cc(C2CC(=O)Nc3ccc4ccccc4c32)ccc1OC(=O)C(C)C (stereo not drawn),0%,.,-20%,.,.,-1%
COc1cc(NC(=O)c2nc3cc(C)c(C)cc3n(C)c2=O)cc(OC)c1OC,8%,.,0%,.,.,0%
CCCC(=O)Nc1ccc(C(N)=O)cc1,0%,-1%,.,-7%,-14%,4%
Cc1nc2c(=O)n(C)c(=O)[nH]c2n1Cc1ccccc1,-2%,-7%,28µM*,-10%,-8%,0%
CCOC(=O)c1ccc(NC(=O)CCc2c(C)nc3c(c(C)nn3C)c2C)cc1,?,.,-11%,.,.,-1%
Cc1cc2c(cc1NS(=O)(=O)c1cccc(C#N)c1)n(C)c(=O)c(=O)n2C,0%,.,-1%,.,.,0%
CCOC(=O)Cc1c(C)nc2c(-c3ccc(Cl)cc3)c(C)[nH]n2c1=O,?,-2%,14µM*,6.3µM*,6.3µM*,0%
Oc1ccccc1/C=N/NC(=S)NC1CC2CC1C1C=CCC21 (stereo not drawn),?,28%,1%,11µM*,8.9µM*,?
O=C(Nc1ccccc1Cc1ccccc1)c1oc2ccccc2c1COc1ccccc1,1%,6%,28µM*,-11%,-18%,-2%
CSc1nc(N(C)CCO)c2sc3nc(-c4ccco4)c4c(c3c2n1)CCC4,-1%[38.3 µM],79µM*,-12%,-6%,3%,-1%
CCOC(=O)C1=C(C)NC2=C(C(=O)CCC2)C1c1cn(Cc2ccc(Cl)cc2Cl)nc1-c1ccccc1 (stereo not drawn),0%,7%,28µM*,-13%,20%,3%
CC(=O)Nc1nc(-c2cccs2)cs1,1%,50µM*,-8%,8%,10%,-1%
CC(C)C(=O)Nc1cccc(NC(=S)NC(=O)c2ccc(Cl)cc2)c1,0%[38.3 µM],-14%,-1%,?,6.3µM*,-1%
CC(C)(C)c1ccc(O)c(O)c1,1%,.,2%,?,?,.
COc1cccc(CNc2nccn(-c3cc(C)cc(C)c3)c2=O)c1,0%,.,-18%,.,.,1%
O=C(Cc1ccc(Cl)cc1)NC(=S)Nc1ccccc1N1CCOCC1,21%,16%,-1%,5µM*,5µM*,0%
